# High-throughput results deposited in PubChem by National Center for Advancing Translational Sciences (NCATS).
# Most compounds without a hit are left out; they make up all but 3.4% or so of the library.
# Giardia FBPA inh – blocks Giardia fructose-bisphosphate aldolase activity; A8B2U2; purified Giardia FBPA; Potency, µM (titrated, usually from 59.6 µM), for the others: top-dose activity, negative = inhibition, usual class: inhibitors; hit rate 0.71% among 290,000; note: nearly all actives have a fitted effect of over 55% in size
#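 Giardia FBPA (40 nM reagent) was preincubated 10 min at RT with compound (up to 57.5 uM final), then substrate plus GAPDH/TPI/NAD/arsenate coupling system with diaphorase/resazurin was added; resorufin fluorescence (525/598 nm) was read after 20 min.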
# AmpC inh detg – blocks E. coli AmpC beta-lactamase in detergent assay. AID 485294. P00811. AmpC hydrolysis of nitrocefin, absorbance 480 nm, 0.01% Triton. hit rate 0.041% among 370,000. Potency, µM (top dose mostly 114 µM), for the others: at the highest dose activity change, negative = inhibition, actives largely listed as inhibitors;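 note: 0% = no-compound wells and -100% = no-enzyme wells; nearly all actives have a fitted effect of over 25% in size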
# Target sequence (P00811 whole entry, looked up): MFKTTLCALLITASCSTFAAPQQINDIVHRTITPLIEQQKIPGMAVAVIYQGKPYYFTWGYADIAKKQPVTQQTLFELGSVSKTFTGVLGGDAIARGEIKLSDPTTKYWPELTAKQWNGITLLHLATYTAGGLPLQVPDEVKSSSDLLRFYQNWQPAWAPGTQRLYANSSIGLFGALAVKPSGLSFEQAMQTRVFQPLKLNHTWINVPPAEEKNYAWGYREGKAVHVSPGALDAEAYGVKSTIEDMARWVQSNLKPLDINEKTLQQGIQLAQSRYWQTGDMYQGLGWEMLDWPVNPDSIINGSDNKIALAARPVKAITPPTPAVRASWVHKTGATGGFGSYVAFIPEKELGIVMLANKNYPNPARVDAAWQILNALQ
#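 20 mM phosphate pH 7.0 + 0.01% (detergent screen) or 0.0001% Triton X-100; 5.3 nM AmpC reagent; cpd preinc 15 min RT; nitrocefin (800 uM stock) to start; A480 q20 s × 4 min; Activity was normalised to no-enzyme and no-compound control wells.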
# Sm TGR block – inhibitors of Schistosoma mansoni thioredoxin glutathione reductase | Potency, µM (doses to about 114 µM), for the others: at the top dose activity change, negative = inhibition, hits mostly inhibitors | purified TGR, DTNB reduction, TNB absorbance 405 nm | hit rate 3% among 360,000; note: nearly all actives have a fitted effect of over 60% in size
#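 TGR 20 nM + NADPH 100 uM (dispensed conc.), cpd preinc 15 min RT; start with NADPH (500 uM addition) then DTNB (15 mM addition). Kinetic TNB absorbance, 405 nm filter. Four-parameter Hill fit across titration.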
# RE007 growth inh – less growth of the S. pombe RE007 Vpr strain; S. pombe RE007 Vpr strain, BacTiter-Glo ATP luminescence, 24 h; Potency, µM (top dose mostly 92.2 µM), for inactives: at the highest dose activity change, negative = less growth, most hits filed as inhibitors; hit rate 0.21% among 360,000; active = well fitted falling curve with a large enough effect; inconclusive = small, poorly fitted or top-dose-only effect; inactive = no such curve, though single readings can be large or run the other way; note: nearly all actives have a fitted effect of over 50% in size
#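 Fission yeast strain RE007, carrying one chromosomally integrated HIV-1 vpr copy, was seeded at OD 0.01 in PMG+AL medium with 23 nL pinned compound. After 24 h at 30 °C and 99% humidity, viability was read by BacTiter-Glo luminescence.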
# AmpC inh no detg – blocks E. coli AmpC beta-lactamase in detergent-free assay; AID 485341; hit rate 0.52% among 330,000; AmpC nitrocefin hydrolysis, absorbance 480 nm, 0.0001% Triton; Potency, µM (series often up to 57.1 µM), for inactives: top-dose activity change, negative = inhibition, usual class: inhibitors; P00811;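 note: plate controls were no compound for no effect and no enzyme for full effect; nearly all actives have a fitted effect of over 20% in size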
#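 20 mM phosphate pH 7.0 + 0.01% (detergent screen) or 0.0001% Triton X-100; 5.3 nM AmpC reagent; cpd preinc 15 min RT; nitrocefin (800 uM stock) to start; A480 q20 s × 4 min; Activity was normalised to no-enzyme and no-compound control wells.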
# * = called active by the depositor; ? = inconclusive; . = no result given; ! = not confirmed by another sample; [ ] = dose if it differs, or a comment. Unless noted, calls come from the whole dose curve; as a rule, active = well fitted curve in the direction sought with a large enough effect; inconclusive = small, poorly fitted or top-dose-only effect, or another doubt; inactive = no such curve, though single readings can be large; an effect the other way counts as inactive or inconclusive. Unless noted, % is set by controls: 0 for no effect and ±100 for the full control effect; potency is the fitted concentration of half-maximal effect.
SMILES,Giardia FBPA inh,AmpC inh detg,Sm TGR block,RE007 growth inh,AmpC inh no detg
CC(C)CN1CCC(=O)N([C@H](CN=[N+]=[N-])Cc2ccccc2)CC1,6%,?,3%,6%,-6%
CC(C)(C)NC(=S)NCc1ccco1,?,?,25µM*,6%,-46%
O=C(C1CCCN(S(=O)(=O)Cc2ccccc2)C1)N1CCC(Cc2ccccc2)CC1 (centres undefined),-5%,-5%,-18%,-7%,107%
N#CC1(Nc2ccc([N+](=O)[O-])cc2)CCCC1,.,.,.,21%,.
Cc1ccc2cc(C(c3nnnn3C3CCCC3)N3CCOCC3)c(=O)[nH]c2c1C (centres undefined),-4%,4%,5%,18%,-12%
C(=N\n1cnnc1SCc1ccccc1)/c1ccco1,-4%,?,22µM*,-13%,-16%
CN1CCc2c(sc3c2C(=O)NC(/C=C\c2ccccc2)N3)C1 (centres undefined),-30%,1%,10µM*,-6%,-4%
CCn1ncc(Cl)c1C(=O)NC(=S)Nc1ccccc1Br,.,-1%,28µM*,-11%,-33%
CCCC(=O)NC(Oc1ccccc1Cl)C(Cl)(Cl)Cl (centres undefined),0%,-14%,13µM*,-7%,-10%
Cc1cccc(Cn2c(C)c(CNC3CCCCC3)c(C(=O)O)c2C)c1,.,20%,0%,.,.
CC1(C)CC(=O)C2=C(C1)N(c1cccc(O)c1)C1=C(C2)C(=O)CC(C)(C)C1,?,0%,32µM*,5%,-44%
c1cnc2nc(-c3ccc4c(c3)OCO4)cn2c1,-2%,11%,13%,22%,-2%
CCOC(=O)CCCCC(=O)c1[nH]c(=O)[nH]c1CSc1nc(C)cc(=O)[nH]1,-25%,?,2.5µM*,6%,-8%
COc1ccccc1N=Cc1c(C)[nH]n(-c2ccc(C)cc2C)c1=O,-15%,-2%,40µM*,11%,175%
CCOc1ccc(N2C(=O)CC(N3CCN(C(=O)c4ccco4)CC3)C2=O)cc1 (centres undefined),11%,4%,45µM*,-4%,30%
CN(C)CC/C=C1/c2ccccc2Sc2c(O)cc(Cl)cc21,?,-7%,-23%,8%,7%
COc1ccc(N2C(=O)CC(N3CCC(O)(c4ccc(Br)cc4)CC3)C2=O)cc1 (centres undefined),7%,4%,?,32µM*,23%
O=C(C1=C(O)C(=O)N(CCN2CCOCC2)C1c1ccco1)c1cc2ccccc2o1 (centres undefined),.,0%,22µM*,3%,-18%
CCOC(=O)C1(C)CCCN(C(=O)c2cccc(OC(F)(F)F)c2)C1 (centres undefined),.,.,.,6%,.
Fc1ccc(C2=CC(c3ccco3)n3ncnc3N2)cc1 (centres undefined),-16%,-14%,?,-16%,-24%
COc1cccc(C2=CC(c3cccc(OC)c3OC)n3nnnc3N2)c1 (centres undefined),-5%,3%,40µM*,-5%,-25%
COc1cc(-c2ccc(Nc3ccccc3C(=O)O)c(OC)c2)ccc1Nc1ccccc1C(=O)O,?,2%,45µM*,-20%,-57%
CC(=O)NC(Cc1ccc(N(CCCl)CCCl)cc1)C(=O)NC(CC(C)C)C(=O)O (centres undefined),-26%,8%,28µM*,-7%,-11%
O=C1/C(=C/C=C/c2ccco2)SC(=S)N1c1ccc(O)cc1,?,-1%,4.5µM*,-15%,16µM*
CCCCCn1c(N)c(C(=O)NCCN2CCOCC2)c2nc3ccccc3nc21,-15%,-9%,-28%,-12%,169%
CCC1CCCCN1CC(=O)c1c(C)[nH]c2ccccc12 (centres undefined),-16%,-19%,45µM*,4%,-9%
Cc1c(N2C(=O)/C(=C\C3CC=CCC3)SC2=S)c(=O)n(-c2ccccc2)n1C (centres undefined),-14%,-1%,28µM*,47%,-19%
O=C(CCCN1C(=O)c2ccccc2C1=O)Nc1sc2c(c1C(=O)NCc1ccco1)CCC2,-3%,-4%,40µM*,6%,-23%
CCc1cccc(C)c1NC(=O)CCS(=O)(=O)c1ccc2c(c1)oc(=O)n2C,.,6%,25µM*,.,.
COc1cccc(Nc2ccccc2C(=O)O)c1,9%,-2%,.,1%,-23%
